Bioassay records as filed in PubChem BioAssay.
A selection: hits, their analogues and other compounds. The true share with any hit is near 2.6%.
Shn3 3UTR inh: inhibitors of Schnurri-3 3'UTR reporter in osteoblasts. Clone20 osteoblast Shn3 3'UTR firefly luciferase, 24 h. inhibition, % at 12.5 µM. hit rate 0.52% among 360,000. AID 588674;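 active = mean inhibition of at least 75% with every replicate also reaching 75%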
CF NFkB inh: blocks PAF-induced NF-kB reporter in cystic fibrosis cells; KKLEB NF-kB-GFP reporter, GFP fluorescence overnight; inhibition, % at 5 µM; hit rate 0.86% among 360,000;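 active = at least 50% inhibition at 5 µM, scaled per plate between neutral and stimulator controls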;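 note: PAF is a Pseudomonas aeruginosa culture filtrate used as stimulus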
Peg3 promoter: inhibitors of Peg3 promoter | HeLa PEG-Prom luciferase reporter, luminescence, overnight | hit rate 1.7% among 360,000 | inhibition, % at 20 µM;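 active = inhibition of at least 50% at 20 µM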
KKLEB cytotox: reduces viability of KKLEB cystic fibrosis airway cells. AID 602141. hit rate 0.36% among 360,000. KKLEB CF airway cells viability, ATPlite luminescence, overnight; stronger effect = lower value; cells stimulated with P. aeruginosa culture filtrate. activity change (cytotoxicity), % at 5 µM;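 active = corrected activity change at or below -50% at 5 µM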
HIF-2a inh: inhibitors of HIF-2a; 786-0 RCC cells HIF-2a reporter, luciferase luminescence, overnight; inhibition, % at 18.8 µM; hit rate 0.72% among 360,000; AID 624352;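 active = inhibition of the luminescence signal of 40% or more relative to plate controls, in a single-dose primary screen at 18.75 µM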
Mdm2 MdmX conf: Mdm2/MdmX (human) interaction inhibition, confirmed | inhibition, % at 8 µM | SaOS-2 split-luciferase Mdm2/MdmX complementation, luminescence | AID 504601 | shares compounds with HIF-2a inh | hit rate 99% among 740;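 active = mean inhibition of the luminescence signal across two replicates at or above 26 percent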
Target sequence (O15151 whole entry, looked up): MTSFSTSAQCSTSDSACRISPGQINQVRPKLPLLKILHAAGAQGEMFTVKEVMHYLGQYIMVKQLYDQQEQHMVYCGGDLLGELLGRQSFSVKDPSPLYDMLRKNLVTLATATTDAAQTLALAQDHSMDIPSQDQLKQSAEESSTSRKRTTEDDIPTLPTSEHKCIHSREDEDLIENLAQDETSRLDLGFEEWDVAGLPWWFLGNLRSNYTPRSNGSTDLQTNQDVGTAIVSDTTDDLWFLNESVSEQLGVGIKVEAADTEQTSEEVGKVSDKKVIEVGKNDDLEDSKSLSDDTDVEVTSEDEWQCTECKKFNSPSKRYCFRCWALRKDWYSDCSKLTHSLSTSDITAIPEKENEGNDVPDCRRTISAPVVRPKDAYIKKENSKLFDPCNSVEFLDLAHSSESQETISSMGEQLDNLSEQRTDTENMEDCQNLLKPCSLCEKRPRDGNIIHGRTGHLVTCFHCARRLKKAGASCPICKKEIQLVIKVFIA
Target sequence (Q00987 whole entry, looked up): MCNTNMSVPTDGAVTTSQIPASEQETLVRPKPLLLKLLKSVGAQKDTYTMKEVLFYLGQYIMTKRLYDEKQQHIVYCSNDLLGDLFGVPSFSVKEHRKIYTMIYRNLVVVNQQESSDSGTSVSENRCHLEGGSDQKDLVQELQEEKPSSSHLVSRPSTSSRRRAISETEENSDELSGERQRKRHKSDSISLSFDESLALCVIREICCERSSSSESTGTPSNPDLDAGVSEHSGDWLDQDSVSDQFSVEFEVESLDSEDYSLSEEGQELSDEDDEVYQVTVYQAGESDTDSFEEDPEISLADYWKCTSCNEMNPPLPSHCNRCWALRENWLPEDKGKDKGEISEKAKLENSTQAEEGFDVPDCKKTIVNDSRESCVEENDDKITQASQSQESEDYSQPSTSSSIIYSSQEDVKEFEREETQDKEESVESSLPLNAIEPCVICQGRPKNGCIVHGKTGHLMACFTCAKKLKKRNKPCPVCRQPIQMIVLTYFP
HIF-2a inh conf: HIF-2a inhibition, single concentration confirmation; shares compounds with HIF-2a inh; 786-0 RCC cells, HIF-2a luciferase reporter luminescence, overnight; inhibition, % at 18.8 µM; hit rate 56% among 1,800;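 active = mean inhibition across four replicates of at least 40 percent at the single tested concentration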
HIF-1a cs: HIF-1a inhibition counter-screen for HIF-2a hits; shares compounds with HIF-2a inh; MiaPaCa-2 HIF-1a luciferase reporter, desferoxamine, overnight; inhibition, % at 18.8 µM; hit rate 72% among 1,800;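 active = mean inhibition of the reporter signal across four replicates at the single tested dose of 50% or more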
Each line names hits and unclear results; the compound was inactive in the other large screens (follow-up assays come after a bar, where shown).

CC/C(=N/Nc1cccc(Cl)c1)c1cnnc(SC)n1	none
COc1cc(C2CC(c3cccs3)=NN2C(=O)CCl)ccc1OC(F)F (stereo unspecified)	CF NFkB inh 104, Peg3 promoter 109, KKLEB cytotox -88 | Mdm2 MdmX conf 103
Cc1nn(CC(=O)N2CCc3ccccc32)c(C)c1S(=O)(=O)NC(C)(C)C	none
CN(C)CCN=Cc1c(O)n(Cc2ccccc2)c(=O)c2ccccc12	none
CC(=O)Nc1cccc(-c2csc(C(O)c3cccc(Cl)c3)n2)c1 (stereo unspecified)	none
Cc1cc(NC(=O)c2ccccc2)c(Cl)cc1N	HIF-2a inh 69 | HIF-2a inh conf 84 | HIF-1a cs 59
CC1(C(=O)NS(=O)(=O)c2ccc(Br)cc2)CCN1C(=O)c1cccc(F)c1 (stereo unspecified)	none
CC1(C)CC(N2CCCC2)=CC(=[N+]2CCCCCC2)C1	none
CC(C)(C)NC(=O)CSc1ncnc2c1nnn2Cc1ccccc1Cl	HIF-2a inh 48 | HIF-2a inh conf inactive | HIF-1a cs inactive
CCOC(=O)C1CCN(C(=O)Nc2ccc3snnc3c2)CC1	HIF-2a inh 52 | HIF-2a inh conf 50 | HIF-1a cs inactive
COc1ccc(NC(=O)c2cc(C)nc3ccccc23)cc1S(=O)(=O)N1CCOCC1	none
C=C1[C@@H](O)[C@H](CC(C)C)N(Cc2ccccc2Br)S1(=O)=O	CF NFkB inh 89, Peg3 promoter 97, KKLEB cytotox -96, HIF-2a inh 72 | HIF-2a inh conf 42 | HIF-1a cs 101
CCc1nnc(NC(=O)c2ccncc2)s1	none
Cc1ccc(C)c(CN2CCC(CNC(=O)Nc3cccc(Cl)c3C)CC2)c1	none
Cc1nc2cc(NC(=O)c3ccc([N+](=O)[O-])s3)ccc2s1	HIF-2a inh 67 | HIF-2a inh conf 75 | HIF-1a cs 93
CCc1ccc(-c2nc(CS(=O)CC(=O)NCc3ccco3)c(C)o2)cc1 (stereo unspecified)	HIF-2a inh 70.1 | HIF-2a inh conf inactive | HIF-1a cs 68.8
Cc1cccc(N2CCN(C(=S)Nc3ccc4nc(N5CCN(C)CC5)cc(C)c4c3)CC2)c1C	Peg3 promoter 104, KKLEB cytotox -73, HIF-2a inh 82 | HIF-2a inh conf inactive | HIF-1a cs 105
C[C@]12CCC[C@H](O1)[C@H]([C@@H](O)c1ccccc1)O2	none
CCc1ccc(S(=O)(=O)Nc2ccc(-c3ccc4nncn4n3)cc2)s1	HIF-2a inh 42 | HIF-2a inh conf inactive | HIF-1a cs inactive
C=CC(C)(C)c1c(O)c(CC=C(C)C)c(O)c2c(=O)c3ccc(O)c(O)c3oc12	Shn3 3UTR inh 89, CF NFkB inh 54, Peg3 promoter 61 | Mdm2 MdmX conf 97
COc1cccc(CNC(=O)c2cc3oc4ccccc4c3n2C)c1OC	none | Mdm2 MdmX conf 100
c1ccc(-c2nc(NCC3CC3)nc3ccsc23)cc1	none
CC1=CC(C)(C)Nc2ccc(OC(=O)c3ccco3)cc21	HIF-2a inh 81.0 | HIF-2a inh conf 83.3 | HIF-1a cs 92.2
O=C1C=CC(=O)N1CCCCCCCCCCN1C(=O)C=CC1=O	Shn3 3UTR inh 93, CF NFkB inh 74, Peg3 promoter 102, HIF-2a inh 71 | HIF-2a inh conf 61 | HIF-1a cs 80
O=C(Nc1cccc(C(F)(F)F)c1)Nc1ccc(N2CCCC2)c(S(=O)(=O)Nc2ccccc2Cl)c1	Shn3 3UTR inh 92.0, CF NFkB inh 58.7, Peg3 promoter 63.7, KKLEB cytotox -57.6 | Mdm2 MdmX conf 102.0
